According to PMC8384837, “Expanding the binding specificity for RNA recognition by a PUF domain”:
Substitutions are numbered along the chain they refer to.

Legend:
Assay in all cases: yeast three-hybrid, YBZ-1, SC-Leu-His + 0.5 mM 3-AT, 4 days
Conditions in all cases: tags: N-Gal4 AD-HA kept; label: inside an RPR1-promoter hybrid RNA with tandem MS2 sites; ssRNA
PUM1 PUF domain R2-LWD = PUM1 PUF domain R2-LWD (Homo sapiens, UniProt Q14671 828-1176, N899L;Y900W;Q903D)
How it was run: (§1)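 A centromeric plasmid in strain YBZ-1 co-expressed Pumilio-1 PUF domain libraries, randomized at the three base-contacting residues of each repeat, with matching RNA elements; the strain carries a LexA–MS2 coat fusion and a HIS3 reporter. After four days on SC-Leu (input) or SC-Leu-His + 0.5 mM 3-AT (selection), the repeat regions were PCR-amplified and Illumina-sequenced. The interaction score is the log change in variant frequency from input to selection, using log2 and a pseudocount of 1 where absent.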

PUM1 PUF domain R7-KSS = PUM1 PUF domain R7-KSS (Homo sapiens, UniProt Q14671 828-1176, S1079K;N1080S;E1083S)
How it was run: as §1

PUM1 PUF domain R7-KRA = PUM1 PUF domain R7-KRA (Homo sapiens, UniProt Q14671 828-1176, S1079K;N1080R;E1083A)
How it was run: as §1

PUM1 PUF domain R1-TGE = PUM1 PUF domain R1-TGE (Homo sapiens, UniProt Q14671 828-1176, S863T;R864G;Q867E)
How it was run: as §1

PUM1 PUF domain R1-YTR = PUM1 PUF domain R1-YTR (Homo sapiens, UniProt Q14671 828-1176, S863Y;R864T;Q867R)
How it was run: as §1

PUM1 PUF domain R1-HKR = PUM1 PUF domain R1-HKR (Homo sapiens, UniProt Q14671 828-1176, S863H;R864K;Q867R)
How it was run: as §1

PUM1 PUF domain R1-TLE = PUM1 PUF domain R1-TLE (Homo sapiens, UniProt Q14671 828-1176, S863T;R864L;Q867E)
How it was run: as §1

PUM1 PUF domain R4-RWP = PUM1 PUF domain R4-RWP (Homo sapiens, UniProt Q14671 828-1176, N971R;H972W;Q975P)
How it was run: as §1

PUM1 PUF domain R6-MWS = target: T1, PUM1 PUF domain R6-MWS (Homo sapiens, UniProt Q14671 828-1176, N1043M;Y1044W;Q1047S)
T1 sequence: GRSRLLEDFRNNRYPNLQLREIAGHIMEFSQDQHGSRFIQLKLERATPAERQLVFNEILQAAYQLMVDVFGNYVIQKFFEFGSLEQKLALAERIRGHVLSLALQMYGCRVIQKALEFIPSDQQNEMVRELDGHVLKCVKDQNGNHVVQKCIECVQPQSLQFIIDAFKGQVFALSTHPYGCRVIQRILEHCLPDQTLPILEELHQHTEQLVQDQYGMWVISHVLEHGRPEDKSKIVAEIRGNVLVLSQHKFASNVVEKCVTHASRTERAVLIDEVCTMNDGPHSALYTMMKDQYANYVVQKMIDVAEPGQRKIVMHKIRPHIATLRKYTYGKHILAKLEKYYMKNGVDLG
How it was run: as §1

PUM1 PUF domain R6-QRR = target: T2, PUM1 PUF domain R6-QRR (Homo sapiens, UniProt Q14671 828-1176, N1043Q;Y1044R;Q1047R)
T2 sequence: T1 sequence with M216Q, W217R, S220R
How it was run: as §1

PUM1 PUF domain R8-RYS = PUM1 PUF domain R8-RYS (Homo sapiens, UniProt Q14671 828-1176, N1122R;Q1126S)
How it was run: as §1

PUM1 PUF domain R4-SRI = PUM1 PUF domain R4-SRI (Homo sapiens, UniProt Q14671 828-1176, N971S;H972R;Q975I)
How it was run: as §1

PUM1 PUF domain R4-GWP = PUM1 PUF domain R4-GWP (Homo sapiens, UniProt Q14671 828-1176, N971G;H972W;Q975P)
How it was run: as §1

PUM1 PUF domain R6-CFI = target: T3, PUM1 PUF domain R6-CFI (Homo sapiens, UniProt Q14671 828-1176, N1043C;Y1044F;Q1047I)
T3 sequence: T1 sequence with M216C, W217F, S220I
How it was run: as §1

PUM1 PUF domain R1-RQE = PUM1 PUF domain R1-RQE (Homo sapiens, UniProt Q14671 828-1176, S863R;R864Q;Q867E)
How it was run: as §1

PUM1 PUF domain R1-KCT = PUM1 PUF domain R1-KCT (Homo sapiens, UniProt Q14671 828-1176, S863K;R864C;Q867T)
How it was run: as §1

PUM1 PUF domain R7-RRQ = PUM1 PUF domain R7-RRQ (Homo sapiens, UniProt Q14671 828-1176, S1079R;N1080R;E1083Q)
How it was run: as §1

PUM1 PUF domain R7-GCL = PUM1 PUF domain R7-GCL (Homo sapiens, UniProt Q14671 828-1176, S1079G;N1080C;E1083L)
How it was run: as §1

PUM1 PUF domain R5-KSM = PUM1 PUF domain R5-KSM (Homo sapiens, UniProt Q14671 828-1176, C1007K;R1008S;Q1011M)
How it was run: as §1

PUM1 PUF domain R3-RSP = PUM1 PUF domain R3-RSP (Homo sapiens, UniProt Q14671 828-1176, C935R;R936S;Q939P)
How it was run: as §1

Sequence: GGCUAGAACUAGUGGAUCCCCCGGCGCCCGGCGGCUCGAGCCCGGGUAAGUGUAAAAAGUCUGCAUGCCGCCGGGCGCCAUGCCUGCAGGUCGACUCUAGAAAACAUG
- binding signal (PUM1 PUF domain R2-LWD): 5.97 log2 enrichment (interaction score)

Sequence: GGCUAGAACUAGUGGAUCCCCCGGCGCCCGGCGGCUCGAGCCCGGGUAAGUCUAAAUAGUCUGCAUGCCGCCGGGCGCCAUGCCUGCAGGUCGACUCUAGAAAACAUG
- binding signal (PUM1 PUF domain R7-KSS): 2.54 log2 enrichment (interaction score)
- binding signal (PUM1 PUF domain R7-KRA): 5.25 log2 enrichment (interaction score)

Sequence: GGCUAGAACUAGUGGAUCCCCCGGCGCCCGGCGGCUCGAGCCCGGGUAAGUGUAAAUUGUCUGCAUGCCGCCGGGCGCCAUGCCUGCAGGUCGACUCUAGAAAACAUG
- binding signal (PUM1 PUF domain R1-TGE): 3.46 log2 enrichment (interaction score)
- binding signal (PUM1 PUF domain R1-YTR): 6.22 log2 enrichment (interaction score)
- binding signal (PUM1 PUF domain R1-HKR): 3.25 log2 enrichment (interaction score)
- binding signal (PUM1 PUF domain R1-TLE): 4.15 log2 enrichment (interaction score)

Sequence: GGCUAGAACUAGUGGAUCCCCCGGCGCCCGGCGGCUCGAGCCCGGGUAAGUGUAAAUAGUCUGCAUGCCGCCGGGCGCCAUGCCUGCAGGUCGACUCUAGAAAACAUG
- binding signal (PUM1 PUF domain R4-RWP): 5.93 log2 enrichment (interaction score)
- binding signal (PUM1 PUF domain R6-MWS): 5.31 log2 enrichment (interaction score)
- binding signal (PUM1 PUF domain R6-QRR): 6.35 log2 enrichment (interaction score)
- binding signal (PUM1 PUF domain R8-RYS): 4.4 log2 enrichment (interaction score)
- binding signal (PUM1 PUF domain R4-SRI): 3.08 log2 enrichment (interaction score)
- binding signal (PUM1 PUF domain R4-GWP): 6.31 log2 enrichment (interaction score)

Sequence: GGCUAGAACUAGUGGAUCCCCCGGCGCCCGGCGGCUCGAGCCCGGGUAAGUGAAAAUAGUCUGCAUGCCGCCGGGCGCCAUGCCUGCAGGUCGACUCUAGAAAACAUG
- binding signal (PUM1 PUF domain R6-MWS): 2.78 log2 enrichment (interaction score)
- binding signal (PUM1 PUF domain R6-CFI): 5.68 log2 enrichment (interaction score)

Sequence: GGCUAGAACUAGUGGAUCCCCCGGCGCCCGGCGGCUCGAGCCCGGGUAAGUGUAAAUGGUCUGCAUGCCGCCGGGCGCCAUGCCUGCAGGUCGACUCUAGAAAACAUG
- binding signal (PUM1 PUF domain R1-TGE): 2.92 log2 enrichment (interaction score)
- binding signal (PUM1 PUF domain R1-RQE): 1.2 log2 enrichment (interaction score)
- binding signal (PUM1 PUF domain R1-KCT): 3.31 log2 enrichment (interaction score)
- binding signal (PUM1 PUF domain R1-TLE): 3.5 log2 enrichment (interaction score)

Sequence: GGCUAGAACUAGUGGAUCCCCCGGCGCCCGGCGGCUCGAGCCCGGGUAAGUGCAAAUAGUCUGCAUGCCGCCGGGCGCCAUGCCUGCAGGUCGACUCUAGAAAACAUG
- binding signal (PUM1 PUF domain R6-QRR): 5.8 log2 enrichment (interaction score)

Sequence: GGCUAGAACUAGUGGAUCCCCCGGCGCCCGGCGGCUCGAGCCCGGGUAAGUUUAAAUAGUCUGCAUGCCGCCGGGCGCCAUGCCUGCAGGUCGACUCUAGAAAACAUG
- binding signal (PUM1 PUF domain R7-RRQ): 5.4 log2 enrichment (interaction score)
- binding signal (PUM1 PUF domain R7-GCL): 2.65 log2 enrichment (interaction score)
- binding signal (PUM1 PUF domain R7-KSS): 4.3 log2 enrichment (interaction score)
- binding signal (PUM1 PUF domain R7-KRA): 3.25 log2 enrichment (interaction score)

Sequence: GGCUAGAACUAGUGGAUCCCCCGGCGCCCGGCGGCUCGAGCCCGGGUAAGCGUAAAUAGUCUGCAUGCCGCCGGGCGCCAUGCCUGCAGGUCGACUCUAGAAAACAUG
- binding signal (PUM1 PUF domain R8-RYS): 6.43 log2 enrichment (interaction score)

Sequence: GGCUAGAACUAGUGGAUCCCCCGGCGCCCGGCGGCUCGAGCCCGGGUAAGUGUAAAUCGUCUGCAUGCCGCCGGGCGCCAUGCCUGCAGGUCGACUCUAGAAAACAUG
- binding signal (PUM1 PUF domain R1-YTR): 6.08 log2 enrichment (interaction score)
- binding signal (PUM1 PUF domain R1-RQE): 2.21 log2 enrichment (interaction score)
- binding signal (PUM1 PUF domain R1-KCT): 6.39 log2 enrichment (interaction score)

Sequence: GGCUAGAACUAGUGGAUCCCCCGGCGCCCGGCGGCUCGAGCCCGGGUAAGUGUCAAUAGUCUGCAUGCCGCCGGGCGCCAUGCCUGCAGGUCGACUCUAGAAAACAUG
- binding signal (PUM1 PUF domain R5-KSM): 3.66 log2 enrichment (interaction score)

Sequence: GGCUAGAACUAGUGGAUCCCCCGGCGCCCGGCGGCUCGAGCCCGGGUAAGUGUAAGUAGUCUGCAUGCCGCCGGGCGCCAUGCCUGCAGGUCGACUCUAGAAAACAUG
- binding signal (PUM1 PUF domain R3-RSP): 1.39 log2 enrichment (interaction score)

Sequence: GGCUAGAACUAGUGGAUCCCCCGGCGCCCGGCGGCUCGAGCCCGGGUAAGUGUAAUUAGUCUGCAUGCCGCCGGGCGCCAUGCCUGCAGGUCGACUCUAGAAAACAUG
- binding signal (PUM1 PUF domain R3-RSP): 4.96 log2 enrichment (interaction score)

Sequence: GGCUAGAACUAGUGGAUCCCCCGGCGCCCGGCGGCUCGAGCCCGGGUAAGUGUAUAUAGUCUGCAUGCCGCCGGGCGCCAUGCCUGCAGGUCGACUCUAGAAAACAUG
- binding signal (PUM1 PUF domain R4-SRI): 1.38 log2 enrichment (interaction score)
- binding signal (PUM1 PUF domain R4-GWP): 7.78 log2 enrichment (interaction score)

Sequence: GGCUAGAACUAGUGGAUCCCCCGGCGCCCGGCGGCUCGAGCCCGGGUAAGUGUACAUAGUCUGCAUGCCGCCGGGCGCCAUGCCUGCAGGUCGACUCUAGAAAACAUG
- binding signal (PUM1 PUF domain R4-GWP): 7 log2 enrichment (interaction score)
